# Only some compounds are listed: those with a hit (about 3.1% of all), similar ones and a draw of the others.
# LEDGF integ inh: blockers of LEDGF/p75-dependent integrase strand transfer – biochemical, TR-FRET, high throughput, primary screen; inhibition, % at 3.7 µM; 0.64% of 370,000 active; TR-FRET IN-LEDGF/p75 DNA integration, Eu/Cy5; HIV-1 integrase (with human LEDGF/p75);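 active means inhibition above the screen-wide mean plus 3 SD, cut at about 13% in these data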;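 further: signal is the Cy5 over europium emission ratio at 671 and 618 nm; 0% = plate median of compound wells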
# KLK7 zymogen act: proKLK7 zymogen activators, primary screen, biochemical, fluorescence intensity. activation, % at 7 µM. purified proKLK7, EDANS-DABCYL substrate fluorescence; 100% is mature enzyme control, 0% vehicle. 0.9% of 370,000 active;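 active means activation above the mean of all tested compounds plus 3 SD, computed per campaign excluding outliers beyond control limits, cut at about 13% in these data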
# UHRF1 MBD2 ctr: UHRF1 methylated DNA binding inhibitors, primary screen, counter-screen for MBD2 inhibitor project, biochemical, TR-FRET, human UHRF1, single concentration. E3 ubiquitin-protein ligase UHRF1 (Homo sapiens), Q96T88. UHRF1 binding to methylated oligo. inhibition, % at 4.4 µM. 0.75% of 370,000 active; in the data active means inhibition above about 21%;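 further: UHRF1 SRA domain binding a hemimethylated CpG hairpin DNA probe; 0% = median of test compound wells and 100% = reference inhibitor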
# Neddylation inh: inhibitors of cullin neddylation, primary screen, biochemical, TR-FRET, uHTS, NAE and Ubc12; calls only at 25 µM; NEDD8-conjugating enzyme Ubc12 (Homo sapiens) + NEDD8-activating enzyme E1 regulatory …; 0.58% of 360,000 active; in the data active means inhibition above about 36%
# Rin1-Abl PPI inh: inhibitors of Rin1-Abl protein binding, primary screen, biochemical, TR-FRET; Tyrosine-protein kinase ABL1 (Homo sapiens) + Ras and Rab interactor 1 (Homo sapiens), …; inhibition, % at 7.35 µM; 0.4% of 360,000 active; AID 588664, 2011; in the data active means inhibition above about 5%, passing the limit was not always enough
# MBD2 inh: inhibitors of MBD2 binding to methylated DNA, primary screen, biochemical, TR-FRET, DNA-binding domain, human; AID 686964, 2013; Methyl-CpG-binding domain protein 2 (Homo sapiens), Q9UBB5; inhibition, % at 4.4 µM; MBD2 binding to methylated oligonucleotide; 0.31% of 370,000 active; in the data active means inhibition above about 13%
# KLK7 act conf: proKLK7 zymogen activators, confirmation, biochemical, fluorescence intensity, triplicate | 68% of 3,200 active | shares compounds with KLK7 zymogen act | activation, % at 7 µM | purified proKLK7, EDANS-DABCYL substrate fluorescence; scaled: vehicle 0, mature enzyme 100;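 active means activation, as change over the incubation, above the mean of all tested compounds plus 3 SD, cut at about 13% in these data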
# EDANS-DABCYL int: EDANS-DABCYL substrate optical interference, artefact control for kallikrein-7 zymogen activator project, biochemical, fluorescence intensity, high throughput. shares compounds with KLK7 zymogen act. no enzyme, 4 h; solvent 0%, active enzyme control 100%. activation, % at 7 µM. 80% of 3,200 active. AID 686952, 2013;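 active means activation above the all-compound mean plus 3 SD, ignoring values outside control-based bounds, cut at about 4.8% in these data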;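 further: value is the 4 h activation minus the activation read at time zero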
# EDANS interf: EDANS fluorescence interference in dose response, no enzyme | EC50, µM | shares compounds with KLK7 zymogen act | 20% of 250 active | EDANS-DABCYL peptide fluorescence interference;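 active means compounds that raise the fluorescence signal in this interference counterscreen, with EC50 at or below 10 µM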;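 further: intact quenched peptide substrate alone read at 355 nm excitation and 520 nm emission; signal is fluorescence gain from T0 to T4 after four hours at room temperature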
# * hit, by the source's call; i = inactive; / = no result given.
SMILES,LEDGF integ inh,KLK7 zymogen act,UHRF1 MBD2 ctr,Neddylation inh,Rin1-Abl PPI inh,MBD2 inh,KLK7 act conf,EDANS-DABCYL int,others
CCOC(=O)CC(=O)CSc1nc(C)cc(C)c1C#N,5,41*,0,i,2,-6,61*,74*,
CN1C(=O)C2(c3ccccc31)C1CCCC=C1C(C#N)=C(N)C2(C#N)C#N (configuration not stated),-3,2,-6,i,-2,-9,/,/,
Cc1ccc(-c2csc3ncnc(Cl)c23)cc1,-2,0,1,i,1,1,/,/,
O=C1CC(c2ccccc2)Oc2cc(O)cc(O)c21 (configuration not stated),-1,1,0,i,0,-3,/,/,
COc1ccc(-c2cc3ccc(OCC(C)=O)cc3oc2=O)cc1,11,27*,23*,/,1,12,-7,-4,
CCCC(=O)Nc1ccc(C(=O)COC(=O)c2cc(C)oc2C)cc1,0,0,0,i,3,5,/,/,
CC(C)c1ccc(NC(=O)O[C@@H]2CC[C@@]34CCCN3C(=O)CCC[C@H]4C2)cc1,-2,/,0,/,/,1,/,/,
O=C(COc1ccc(Cl)cc1)Nc1c(-c2cccs2)nc2ccccn12,0,13*,0,i,0,0,10,0,
Cc1nc(C(=O)NNC(=O)Nc2ccccc2)cs1,-3,16*,-1,i,0,-1,-1,-1,
COC(=O)CSc1ccc(C#N)c(SCC(=O)OC)c1,-1,17*,-1,i,-5,0,27*,27*,
CN(C)CCNC(=O)c1cc2c(s1)-c1ccccc1OC2,-3,68*,-6,i,-5,-11,72*,68*,
COC(=O)c1nn(-c2ccc3c(c2)OCO3)cc1O,2,13*,0,/,-5,0,4,4,
Cc1ccsc1C1Nc2ccccc2C(=O)N1O (configuration not stated),2,0,-1,i,3,-2,/,/,
CC(C)=CCn1c2ccc(NC(=O)Nc3ccc(N(C)C)cc3)cc2c(=O)n1C,-8,14*,-1,i,0,-1,5,6.5*,
CCCCCn1c(N)c(C#N)c2nc3ccccc3nc21,8,22*,7,/,-3,-5,-60,-56,
COc1ccc(OC)c(/C=N/NC(=O)c2ccncc2)c1,-1,41*,3,i,-4,6,41*,39*,
O=C(Cc1ccc([N+](=O)[O-])cc1)NCc1ccccc1Cl,-2,40*,0,i,2,1,-1,-1,
O=C(NCc1ccco1)c1cccc(-c2ccc3nccn3c2)c1,0,0,0,i,0,5,/,/,
CCCCNC(=O)C1(C)CCCCN1C(=O)c1c(C)noc1C (configuration not stated),0,0,0,i,2,3,/,/,
Cc1c(-c2cccc(NC(=O)c3ccco3)c2)nc2ncccn12,0,91*,-6,i,-4,1,69*,81*,
CCOC(=O)c1cn2nc(Oc3ccccc3)ccc2n1,-5,0,0,i,-6,-1,/,/,
N#Cc1ccc(CC(=O)c2ccccc2)[nH]c1=O,6,16*,-2,i,1,-7,100*,98*,
C[C@H](O)[C@@H]1C(=O)N2CCc3ccc(N4CCN(C)CC4)cc3[C@@H]2C[C@@H]1N(C)C(=O)c1cccnc1,0,2,-3,i,0,-6,/,/,
CN(C)C(=O)CSc1ncccc1-c1nc2ccccc2[nH]1,-2,0,1,i,0,3,/,/,
COc1ccc2[nH]c(=O)c(C(=O)O)cc2c1,-3,19*,2,/,0,0,11,21*,
SMILES,LEDGF integ inh,KLK7 zymogen act,UHRF1 MBD2 ctr,Neddylation inh,Rin1-Abl PPI inh,MBD2 inh,KLK7 act conf,EDANS-DABCYL int,others
Cc1cccc(C(=O)N(C)c2nnc(-c3ccncc3)s2)c1,-1,1,2,i,0,5,/,/,
CNCC(O)C(O)C(O)C(O)CO (configuration not stated),5,0,0,i,-4,5,/,/,
CC1=C(C(=O)N(C(C)C)C(C)C)CC(CC(=O)NCCc2ccccn2)C(=O)N1CCCN1CCCC1=O (configuration not stated),-2,0,1,i,7,7,/,/,
N#Cc1c(N)n(-c2cccc(C(=O)O)c2)c2nc3ccccc3nc12,-3,62*,-4,/,0,1,68*,65*,
COc1cccc(N2CC(=O)N(NC(=O)c3sc4nc(C)cc(C)c4c3N)CC2=O)c1,4,56*,-1,/,-2,3,16*,22*,
Cc1c(Cc2ccccc2)c(=O)oc2cc(OC(=O)c3ccccc3)ccc12,-1,-1,0,/,2,-3,/,/,
Cc1ccc(-c2ccc(CN3C(C)C(=O)N(Cc4cn(Cc5ccco5)nn4)CCS3(=O)=O)cc2)cc1 (configuration not stated),1,-1,-1,i,-2,-1,/,/,
CCOC(=O)Cn1nc(/C=C/c2ccc(C)cc2)ccc1=O,1,6,-4,/,-5,-4,/,/,
CC(C)n1cc(C(=O)c2ccccc2O)cc(C#N)c1=O,-8,-3,2,i,-3,6,/,/,
CCCCN1C(=O)c2cccc3cc(O)cc(c23)C1=O,-4,31*,4,i,-3,9,48*,68*,

# Screening results from PubChem.
